This is a sample that favours compounds with a hit; in the whole collection about 9% have one here.
HPGD inh: HPGD (human) dehydrogenase inhibition | purified HPGD, NADH fluorescence kinetic, PGE2 substrate | Potency, µM, actives largely listed as inhibitors | AID 894 | 4.3% of 150,000 active; active means well fitted inhibition curve with a large enough effect, not every such curve was filed as active; inconclusive means small, poorly fitted or top-dose-only effect, or another doubt; inactive means no such curve, though single readings can be large or run the other way
Target sequence (P15428 whole entry, looked up): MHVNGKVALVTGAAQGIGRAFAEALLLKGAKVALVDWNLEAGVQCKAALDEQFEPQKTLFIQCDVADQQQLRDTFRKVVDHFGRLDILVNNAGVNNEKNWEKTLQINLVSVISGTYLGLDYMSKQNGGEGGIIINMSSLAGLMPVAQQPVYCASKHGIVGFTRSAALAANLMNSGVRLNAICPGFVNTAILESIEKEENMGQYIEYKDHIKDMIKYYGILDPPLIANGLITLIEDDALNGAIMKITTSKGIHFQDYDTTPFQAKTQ
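NADH formation kinetics: reaction with 30 uM PGE2 and 1 mM NAD+ (final), 20 nM enzyme, Tris-HCl pH 8 with Tween 20, after 15 min compound preincubation at room temperature. Fluorescence change, last versus first of five reads.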
Luc counter: counter-screen: inhibitors of Kinase-Glo firefly luciferase; 0.28% of 200,000 active; Potency, µM (series often up to 38.3 µM), hits mostly inhibitors; Q27757; Kinase-Glo luciferase, ATP luminescence, 8 min; AID 1379; further: nearly all actives have a fitted effect of over 60% in size
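Light output from Kinase-Glo luciferase with luciferin and 10 uM ATP in 50 mM imidazole pH 7.2, KCl, MgCl2, Tween 20, BSA; compound pin-delivered, 8-min ambient incubation, then luminescence read.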
HTT aggregate: inhibitors of mutant huntingtin aggregate formation in PC12 cells; PC12 HttQ103-GFP aggregates, Acumen cytometry, 40 h; Potency, µM (highest dose often 46.1 µM), hits mostly inhibitors; 1.1% of 220,000 active; further: nearly all actives have a fitted effect of over 60% in size
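Ecdysone-promoter PC12 model expressing HTT exon 1 Q103 fused to GFP, induced by tebufenozide at 100 nM final. Compounds titrated; aggregates sized 1–25 µm scored on a 488 nm laser cytometer.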
HTT ATP protect: protects HTT-Q103 PC12 cells, measured by ATP | PC12 HTT-Q103 induced, cytoprotection, ATP luminescence, 40 h | Potency, µM (doses to about 56.4 µM), usual class: activators | 0.14% of 230,000 active; further: nearly all actives have a fitted effect of over 45% in size
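Cells were plated at 1500 per well in phenol red-free DMEM with 5% equine and 5% calf serum. Tebufenozide (100 nM final) and compounds were added, then ATPlite reagent, and luminescence was read.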
ALDH1A1 inh: blocks purified human ALDH1A1 activity. P00352. Purified ALDH1A1, NADH fluorescence, propionaldehyde substrate. Potency, µM (highest dose often 75.3 µM), usual class: inhibitors. 7.3% of 220,000 active. AID 1030; active means well fitted inhibition curve with a large enough effect, not every such curve was filed as active; inconclusive means small, poorly fitted or top-dose-only effect, or another doubt; inactive means no such curve, though single readings can be large or run the other way
Target sequence (P00352 whole entry, looked up): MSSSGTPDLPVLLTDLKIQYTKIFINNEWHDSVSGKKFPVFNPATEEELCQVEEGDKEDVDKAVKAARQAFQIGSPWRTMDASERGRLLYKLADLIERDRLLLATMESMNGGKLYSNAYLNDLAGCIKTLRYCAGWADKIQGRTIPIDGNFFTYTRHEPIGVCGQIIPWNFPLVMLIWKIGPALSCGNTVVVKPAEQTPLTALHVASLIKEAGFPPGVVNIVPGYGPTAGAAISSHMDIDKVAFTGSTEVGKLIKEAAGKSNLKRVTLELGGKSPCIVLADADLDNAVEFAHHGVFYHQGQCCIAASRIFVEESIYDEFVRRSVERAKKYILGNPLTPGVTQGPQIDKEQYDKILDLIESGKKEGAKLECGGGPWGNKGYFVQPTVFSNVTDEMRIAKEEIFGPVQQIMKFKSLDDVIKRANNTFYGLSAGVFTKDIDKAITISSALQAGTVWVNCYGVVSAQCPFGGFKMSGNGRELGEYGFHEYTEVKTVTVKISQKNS
Lamin A splicing: modulators of lamin A splicing. Potency, µM (series often up to 46.1 µM), usual class: inhibitors. HeLa LMNA splicing GFP/RFP minigene ratio, 48 h. 0.01% of 200,000 active. AID 1487; active means well fitted inhibition curve with a large enough effect in the signal ratio, with a control signal flat, not every such curve was filed as active; inconclusive means small, poorly fitted or top-dose-only effect, or effect the other way, or a change in a side signal; the % refers to the signal ratio
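S3 HeLa cells stably expressing lamin A-EGFP splicing minigene plus DsRed2, 600 cells/well, 48 h compound exposure at 37C. Laser-scanning cytometry; analysed as GFP (500-530 nm)/RFP (575-640 nm) total intensity ratio; 0.5% DMSO vehicle.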
Hits are given with their value; i = inactive; ? = inconclusive; nt = no result shown; [ ] = dose if it differs, or a comment. Unless noted, the call rests on the fitted dose curve; in most records, active means well fitted curve in the direction sought with a large enough effect; inconclusive means small, poorly fitted or top-dose-only effect, or another doubt; inactive means no such curve, though single readings can be large; an effect the other way counts as inactive or inconclusive.

SMILES	HPGD inh	Luc counter	HTT aggregate	HTT ATP protect	ALDH1A1 inh	Lamin A splicing
CCCCNc1c(N)n(CC(C)C)c(=O)[nH]c1=O	nt	i	i	i[10 µM]	?	i
Cc1ccccc1OCC(=O)NC(=S)Nc1ccc(S(=O)(=O)NC2CCCCC2)cc1	i	i	i	i	?	i
COc1ccc(C(=O)c2ccccc2)c2c(O)ccc(C(=O)c3ccccc3)c12	i	i	3.55µM	i	i	?
CCc1cc(C(=O)NNC(=S)NC(C)c2ccccc2)cs1 (centres undefined)	i	i	17.8µM	i	i	?
CC(=O)c1c(C(C)=O)c(C)n(-c2ccc3ncccc3c2)c1C	nt	i	i[9.22 µM]	i[10 µM]	i	i
O=S(=O)(c1ccc(Cl)s1)N1CCN(C/C=C/c2ccccc2)CC1	i	i	35.5µM	i[10 µM]	?	i
O=C(CCCCCN1C(=O)c2ccccc2C1=O)NCCc1nc2ccccc2[nH]1	i	i	i	i	11.2µM	i
Cc1noc(C)c1-c1ccc2ncnc(NC3CCNCC3)c2c1	nt	nt	nt	i	?	?
CCOc1ccc(/C=N/N(C)c2ccccc2)cc1OC	i	i	i[9.22 µM]	i	7.94µM	i
COc1ccc(NC(=O)/C(Cl)=C(/Cl)S(=O)(=O)Cc2ccccc2)cn1	i	i	?	i[10 µM]	1.26µM	?
O=C(c1ccccc1)N1CCN(C(=S)NCc2ccc3c(c2)OCO3)CC1	31.6µM	i	i	i[10 µM]	17.8µM	?
CCC(C)Nc1ncnc2c1cnn2Cc1ccc(Cl)cc1 (centres undefined)	i	i	25µM	i	i	?
COc1ccc(S(=O)(=O)Nc2ccc(S(=O)(=O)N3CCCCC3)cc2)cc1C	i	i	i	i	4µM	i
Cc1ccc2c(c1)C(c1ccccc1)CC(=O)O2 (centres undefined)	nt	nt	i[9.22 µM]	i[10 µM]	nt	nt
Cn1c(-c2ccc(F)cc2)cnc1NCc1cc2c(cc1[N+](=O)[O-])OCO2	i	i	i	i[10 µM]	i	i
O=C(c1ccc(-c2ccc(Cl)cc2)o1)N1CCN(c2ccc([N+](=O)[O-])cc2Cl)CC1	i	i	7.1µM	i[10 µM]	3.2µM	?
Cc1ccc(NS(=O)(=O)c2ccc(Br)s2)cc1S(=O)(=O)N1CCOCC1	nt	i	?	i	11µM	nt
Cc1cccc(NC(=S)NNC(=O)c2ccccc2OC(F)F)c1	i	i	?	i	9.5µM	?
COC(=O)c1ccccc1NC(=S)N1CCC(N2CCCCC2)CC1	nt	i	i	i	i	nt
COc1ccc(CNC(=O)CN2C(=O)CCn3nc(-c4cn(C)c5ccccc45)cc32)cc1	nt	nt	nt	nt	nt	i
CC(=O)Nc1ccc2c(c1)nc1n2CCSC1	i	i	i[9.22 µM]	i	i	i
O=C(NCC1CCCO1)/C(=C/c1ccccc1)NC(=O)c1ccccc1 (centres undefined)	nt	i	i	i	?	nt
COC(=O)c1sccc1NC(=O)CN(C)NS(=O)(=O)c1ccc(Cl)cc1	i	i	i	i	2.5µM	i
COc1cc(OC)cc(C(=O)N[C@H](C(=O)OCC(=O)Nc2ccc(C(C)C)cc2)C(C)C)c1	nt	nt	?	i[10 µM]	?	i
CC1(C)Cc2c(C#N)c(N)sc(=S)c2CO1	i	i	i	i	11.2µM	i
SMILES	HPGD inh	Luc counter	HTT aggregate	HTT ATP protect	ALDH1A1 inh	Lamin A splicing
Cc1cc(C)nc(SCc2n[nH]c(=S)n2C)n1	i	i	i	i	i	i
O=C1C(=C2SCCCS2)CC/C1=C\c1ccc(F)cc1	i	11µM	i	i	i	i
COC(=O)c1ccc(NC(=O)C2C3C=CC(O3)C2C(=O)O)cc1 (centres undefined)	i	i	i	i[10 µM]	4.47µM	i
O=C(NCc1ccco1)C1CCCCC1	nt	i	i[9.22 µM]	i[10 µM]	i	i
CCOC(=O)CSc1nc2ccccc2c(=O)n1CC1CCC(C(=O)NCc2ccco2)CC1 (centres undefined)	i	i	i	i	i	i
COc1ccc(C(=O)CSc2nnc(COc3ccc(C#N)cc3)n2-c2ccccc2)cc1	i	i	i	i	i	i
COc1ccc(-n2nnc3c(=O)n(Cc4cccc(C)c4)cnc32)cc1	16µM	i	i	i[0.074 µM]	i	i
Cn1c(=O)n(C)c2cc(/C=N/NC(=O)c3cc4cc(Br)ccc4o3)ccc21	nt	nt	i[9.22 µM]	i[10 µM]	nt	nt
COc1ccc(C(=O)NCc2ccccc2OC)c(OC)c1	28µM	i	?	i[10 µM]	?	i
Cc1c(/C(O)=C2/C(=O)C(=O)N(Cc3cccnc3)C2c2cccs2)cnn1-c1ccccc1 (centres undefined)	20µM	i	i	i	1.1µM	i
Cn1c(C(=O)N2CCCC(C(=O)NCCc3ccccc3)C2)cc2sccc21 (centres undefined)	i	i	?	i	11µM	i
CCCCn1c(-c2ccccc2)cnc1SCC(=O)NCCc1ccc(OC)c(OC)c1	i	i	i	i[10 µM]	i	?
O=C(Nc1ccc(Cl)cc1C(F)(F)F)C(Sc1nnc(-c2cccs2)o1)c1ccccc1 (centres undefined)	nt	nt	i	i[10 µM]	2.82µM	?
CCCc1c(C(=O)NNc2ccccc2OC)cnn1-c1ccccc1	nt	nt	i[9.22 µM]	i[10 µM]	7.94µM	nt
O=C(Oc1coc(CSc2ncccn2)cc1=O)c1cccc([N+](=O)[O-])c1	nt	i	i	i	1.8µM	nt
CCc1cc(-c2n[nH]c(=S)n2C(C)c2ccccc2)cs1 (centres undefined)	15.8µM	i	?	i	0.562µM	?
COc1ccc(NC(=O)Nc2ccccc2C(N)=O)cc1	nt	8.9µM	i[9.22 µM]	i	i	nt
COc1ccc(N2C(=O)CSC23CCCCC3)cc1	i	i	i	i	14.1µM	i
COc1ccc(NC(=S)NNC(=S)Nc2cccc(C(F)(F)F)c2)cc1	nt	nt	i[9.22 µM]	i[10 µM]	0.45µM	nt
CCCCn1nnc(NC(=O)c2ccc(-c3ccccc3[N+](=O)[O-])o2)n1	nt	i	i	i	?	i
O=C(O)CC1SC(=Nc2ccccc2)N(c2ccccc2)C1=O (centres undefined)	i	i	?	i	i	i
O=C(CSc1nc(-c2ccccc2)cs1)NC(=O)NCc1ccco1	i	i	i	i[10 µM]	?	?
COc1ccc(CCNC(=O)CCCCCN2C(=O)c3ccccc3C2=O)cc1	i	i	i	i	?	i
CCOCCCNC(=S)Nc1ccc2nc(N3CCCC3)cc(C)c2c1	?	i	i	i[10 µM]	?	i
